According to PubChem BioAssay (Tox21):
Results filed as inconclusive are left out. Active and inactive are the calls of the source. Unless noted, calls follow the shape of the dose curve; as a rule, active = well fitted curve in the direction sought with a large enough effect in the repeat runs; inconclusive = weak or mixed curves; inactive = no such curve, though single readings can be large; an effect the other way counts as inactive or inconclusive.

Columns and labels:
[1] = qHTS assay for small molecule agonists of the p53 signaling pathway (AID 651631; calls by dose curve; also: nearly all actives have a fitted effect of over 15% in size)
Outline: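 HCT-116 cells carrying a beta-lactamase reporter under p53 response elements were dosed with compound for 16 h at 37 °C. LiveBLAzer B/G FRET substrate was then added for 2 h at room temperature, and fluorescence intensity was read to detect pathway agonism.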

[2] = qHTS assay for small molecules that induce genotoxicity in human embryonic kidney cells expressing luciferase-tagged ATAD5 (AID 651632); also: nearly all actives have a fitted effect of over 15% in size
Outline: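 Reporter cells (HEK293T) express luciferase-tagged ATAD5, a protein that accumulates after DNA damage. Treat 16 hr at 37C/5% CO2, add Amplite, wait 30 min at RT, and read luminescence.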

[3] = qHTS assay for small molecule agonists of the p53 signaling pathway - cell viability (AID 651633; calls by dose curve;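 also: p53RE-bla HCT reporter cells with a stable beta-lactamase p53 reporter; series mostly up to about 83 µM; nearly all actives have a fitted effect of over 30% in size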)
Outline: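 p53RE-bla cells were treated with compound for 16 hours at 37 C. Cytotoxicity was then measured as CellTiter-Glo luminescence after 30 min at room temperature.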

[4] = qHTS assay for small molecules that induce genotoxicity in human embryonic kidney cells expressing luciferase-tagged ATAD5 - cell viability (AID 651634; calls by dose curve; also: nearly all actives have a fitted effect of over 25% in size)
Outline: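 Seeding of 2,000 HEK293T ATAD5-luciferase cells per well preceded pin-tool compound transfer. Plates sat 15.5 hr at 37C under 5% CO2, then fluorescence was read after 30 min with CellTiter-Fluor.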

[5] = qHTS assay for small molecule disruptors of the mitochondrial membrane potential - cell viability (AID 720634; calls by dose curve;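 also: human HepG2 liver cancer cells; series mostly up to about 83 µM; nearly all actives have a fitted effect of over 20% in size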)
Outline: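 Measuring cytotoxicity alongside mitochondrial potential, the screen quantified ATP by luminescence in HepG2 cells after 1 hr compound incubation and a 30 min room-temperature CellTiter-Glo step.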

[6] = qHTS assay for small molecule disruptors of the mitochondrial membrane potential (AID 720635)
Outline: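 HepG2 cells exposed to compound 1 hr at 37C, then Mito-MPS dye 30 min. Ratio read of aggregate (540/590 nm) versus monomer (490/535 nm) fluorescence.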

[7] = qHTS assay to test for compound auto fluorescence at 590 nm (red) in HepG2 cells (AID 720674)
Outline: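 Fluorescence at 590 nm emission following 540 nm excitation was recorded from HepG2 wells one hour after compound transfer, with DMSO-only wells as vehicle and Rose Bengal sodium equivalency as the scale.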

[8] = qHTS assay to test for compound auto fluorescence at 460 nm (blue) in HEK293 cells (AID 720678)
Outline: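 HEK293, 2,000 cells/well, 10% dialyzed FBS; attach 4-5 hr 37C; pin compound or DMSO; o/n 37C/5% CO2; fluorescence 405/460 nm; triamterene-equivalent units.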

[9] = qHTS assay to test for compound auto fluorescence at 590 nm (red) in HEK293 cells (AID 720679)
Outline: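 Intensity at 540nm excitation and 590nm emission is reported as Rose Bengal sodium-equivalent autofluorescence. Measurements followed overnight exposure (37C, 5% CO2) of HEK293 cells, 2,000 per well, to 23 nL compound.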

[10] = qHTS assay to test for compound auto fluorescence at 535 nm (green) in HEK293 cells (AID 720680)
[11] = qHTS assay to test for compound auto fluorescence at 460 nm (blue) in HEK293 cell free culture (AID 720681)
Outline: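 Compounds were added to cell-free DMEM with 10% FBS and fluorescence read directly. The blue channel used 405 nm excitation and 460 nm emission, with triamterene as the reference fluorophore.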

[12] = qHTS assay to test for compound auto fluorescence at 535 nm (green) in HEK293 cell free culture (AID 720682)
Outline: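 Green-label autofluorescence (485 nm excitation, 535 nm emission) measured on compound added to cell-free culture medium (DMEM, 10% FBS). Output is expressed relative to fluorescein.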

[13] = qHTS assay to test for compound auto fluorescence at 590 nm (red) in HEK293 cell free culture (AID 720683)
Outline: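 Cell-free wells of DMEM with 10% FBS received compound, and intrinsic fluorescence was read at excitation/emission 540/590 nm. Values expressed as equivalence to Rose Bengal sodium.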

[14] = qHTS assay to test for compound auto fluorescence at 590 nm (red) in HepG2 cell free culture (AID 720684)
Outline: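 Compound was pinned into wells holding MEM with 10% FBS and no cells, and red fluorescence was read at Ex/Em 540/590 nm. Signal is expressed as auto fluorescence equivalency relative to Rose Bengal sodium.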

[15] = qHTS assay to test for compound auto fluorescence at 460 nm (blue) in HepG2 cell free culture (AID 720685)
Outline: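 Compound (23 nL) or DMSO pinned into cell-free MEM with 10% FBS; blue fluorescence read at 405/460 nm excitation/emission, expressed as auto-fluorescence equivalency to triamterene.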

[16] = qHTS assay to test for compound auto fluorescence at 535 nm (green) in HepG2 cell free culture (AID 720686)
[17] = qHTS assay to test for compound auto fluorescence at 460 nm (blue) in HepG2 cells (AID 720687)
Outline: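 HepG2 cells in MEM with 10% FBS, attached overnight at 37 C, were exposed to compound or DMSO for 1 hr at 37 C, 5% CO2. Blue fluorescence was read at 405/460 nm, with triamterene as reference fluorophore.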

[18] = target: Glucocorticoid receptor (Homo sapiens) (UniProt P04150); test: qHTS assay to identify small molecule antagonists of the glucocorticoid receptor (GR) signaling pathway (AID 720692; active = well fitted inhibition curve with a large enough effect in the signal ratio in the repeat runs, not every such curve was filed as active; the % refers to the signal ratio)
Outline: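 Dexamethasone (5 nM final) stimulated a stably integrated GRE-beta-lactamase reporter in HeLa cells during 18 h co-incubation with compounds; signal was quantified as fluorescence intensity of B/G FRET substrate after 2 h.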

[19] = qHTS assay to test for compound auto fluorescence at 535 nm (green) in HepG2 cells (AID 720675)
[20] = target: Glucocorticoid receptor (Homo sapiens) (UniProt P04150); test: qHTS assay to identify small molecule agonists of the glucocorticoid receptor (GR) signaling pathway (AID 720691; active = well fitted activation curve with a large enough effect in the signal ratio in the repeat runs, not every such curve was filed as active; the % refers to the signal ratio)
Outline: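 Reporter read-out: fluorescence intensity following 2 h room-temperature LiveBLAzer B/G FRET substrate loading. Prior step: GR-bla HeLa cells held 4 h, then treated 18 h at 37 C.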

Measured: Potency

Chain of Glucocorticoid receptor (Homo sapiens) (P04150 whole entry, looked up): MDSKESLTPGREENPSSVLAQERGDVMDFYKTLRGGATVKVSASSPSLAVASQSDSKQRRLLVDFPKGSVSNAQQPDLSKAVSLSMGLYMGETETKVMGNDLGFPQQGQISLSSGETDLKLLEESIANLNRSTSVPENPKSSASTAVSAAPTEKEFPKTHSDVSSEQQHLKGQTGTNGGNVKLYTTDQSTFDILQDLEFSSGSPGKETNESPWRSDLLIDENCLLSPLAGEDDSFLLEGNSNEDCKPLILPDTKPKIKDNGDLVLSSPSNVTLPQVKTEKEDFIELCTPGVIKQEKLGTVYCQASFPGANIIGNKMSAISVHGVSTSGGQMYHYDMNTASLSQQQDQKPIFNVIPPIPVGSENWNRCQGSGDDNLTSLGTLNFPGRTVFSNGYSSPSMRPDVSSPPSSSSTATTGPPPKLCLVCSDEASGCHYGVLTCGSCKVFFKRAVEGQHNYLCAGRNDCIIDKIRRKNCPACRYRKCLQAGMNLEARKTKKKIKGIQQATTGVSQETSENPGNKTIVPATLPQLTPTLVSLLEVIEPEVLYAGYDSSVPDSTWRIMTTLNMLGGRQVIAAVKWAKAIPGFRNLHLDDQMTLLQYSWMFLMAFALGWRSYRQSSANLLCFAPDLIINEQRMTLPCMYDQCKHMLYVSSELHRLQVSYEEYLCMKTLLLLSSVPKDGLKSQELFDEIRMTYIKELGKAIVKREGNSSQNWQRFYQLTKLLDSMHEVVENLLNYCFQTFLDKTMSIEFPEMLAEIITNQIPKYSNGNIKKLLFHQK

CC(C)(C)NCC(O)c1cc(Cl)c(N)c(C(F)(F)F)c1 (configuration not stated)
not listed: [19] | [20]
inactive: all other assays above

CC(C)C1(C)N=C(c2ncccc2C(=O)O)NC1=O (configuration not stated)
not listed: [6] | [20]
inactive: all other assays above

COc1ccc(C(O)(c2cncnc2)C2CC2)cc1 (configuration not stated)
not listed: [6]
inactive: all other assays above

O=C(O)C(F)(F)C(F)(F)C(F)(F)C(F)(F)C(F)(F)F
not listed: [6]
inactive: all other assays above

CNC(=O)Oc1cccc(N=CN(C)C)c1
not listed: [18] | [20]
inactive: all other assays above

CCOP(=S)(S)OCC
not listed: [6]
inactive: all other assays above

CC(Oc1cccc(Cl)c1)C(=O)O (configuration not stated)
not listed: [13] | [20]
inactive: all other assays above

O=C(O)c1cc(Cl)ccc1Cl
not listed: [18]
inactive: all other assays above

C[N+]1(CCF)[C@@H]2CC[C@H]1CC(OC(=O)C(O)(c1ccccc1)c1ccccc1)C2 (some centres not stated)
not listed: [19]
inactive: all other assays above

c1ccc2c(c1)sc1ccccc12
not listed: [6]
inactive: all other assays above

CN(C)N
not listed: [19]
inactive: all other assays above

CCCC1CCCCN1 (configuration not stated)
not listed: [18] | [20]
inactive: all other assays above

C[C@H]1O[C@H](OC2[C@@H](O)[C@@H](O)C(O)[C@H](O)[C@H]2O)[C@@H](N)C[C@@H]1N=C(N)C(=O)O (some centres not stated)
not listed: [19]
inactive: all other assays above

CC(Cl)C(=O)O (configuration not stated)
not listed: [6] | [18] | [20]
inactive: all other assays above

CCCCC1C(=O)NC(=O)N(C2CCCCC2)C1=O (configuration not stated)
not listed: [13] | [19]
inactive: all other assays above

Clc1ccc2ccccc2c1
inactive: all assays above
